This is part of a sample that, as a whole, favours compounds with a hit. Of some 83,000 tested, about 20% had one in any assay.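 Step 1: grow cells in 96-well plates. Step 2: add test compound at a single concentration. Step 3: incubate 48 h. Step 4: record percent growth.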 Values without a mark were called inactive. Calls of active or inactive are those of the source. Rule for the calls: active = growth percent below 10; inactive = the rest.
What was measured:
Test in all cases: NCI-60 one-dose screen, 48 h (100 = growth as untreated, 0 = no growth, -100 = all killed)
Conditions in all cases: 10 µM unless noted
[1] = system: OVCAR-8 ovarian
[2] = system: OVCAR-5 ovarian
[3] = system: SK-OV-3 ovarian
[4] = system: IGROV1 ovarian
[5] = system: OVCAR-3 ovarian
[6] = system: NCI/ADR-RES ovarian
[7] = system: T-47D breast
[8] = system: OVCAR-4 ovarian
[9] = system: HS 578T breast

Row | SMILES | growth [1] | growth [2] | growth [3] | growth [4] | growth [5] | growth [6] | growth [7] | growth [8] | growth [9]
1 | O=C(OCCBr)c1ccc(Cl)c([N+](=O)[O-])c1 | 102% | 108% | 79.4% | 102% | -21.3% (active) | 113% | -57.2% (active) |  | 
2 | Cc1nn(-c2ccc(Cl)cc2)c2nc3c(nc12)C(=O)c1ccccc1-3 |  | 90.8% | 32.7% | 77.3% | 62.8% | 62.9% | 73.7% | 34.5% | 63.7%
3 | c1ccc(Nc2nnc(-c3cc(-c4cccnc4)n(-c4ccccc4)n3)s2)cc1 | 59.9% | 105% | 109% | 108% | 106% | 62.4% | 51.3% |  | 119%
4 | O=Nc1ccc(O)c(=O)cc1 | 43.8% | 68.1% | 108% | 18.7% |  | 38% | 18.5% |  | 107%
5 | Cc1ccc(C(O)C2=CC(=O)c3ccccc3C2=O)cc1 (stereo unspecified) | 91.3% | 95.4% | 105% | 89.6% | 93.3% | 96.4% | 76.5% |  | 104%
6 | c1ccc2cc(C[n+]3ccn(CCCCCCCn4cc[n+](Cc5ccc6ccccc6c5)c4)c3)ccc2c1 |  | 48.2% | 36.1% | 27.5% | 44.4% | 99.7% | 23.4% | 37.3% | 61.5%

Reference: PubChem BioAssay (NCI)
